PubChem BioAssay (NCI)
Compounds without any hit were thinned out: in the full panel of roughly 83,000, 20% have a hit.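 Activity criterion: percent growth below 10, measured after cells in 96-well plates were exposed to a single compound concentration for 48 hours.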 Calls of active or inactive are those of the source.

test system: NCI-H322M lung; experiment: NCI-60 one-dose screen, 48 h (100 = growth as untreated, 0 = no growth, -100 = all killed); settings: 10 µM unless noted

With CCN(CC)c1ccc(/C=C2\Oc3ccc(O)c(I)c3C2=O)cc1 as the compound, how does the growth read?
The growth was 96.9% (inactive).

CC1(c2ccc(Cl)cc2)OC(=O)CC(=O)O1 was tested. Which growth did it give?
The growth was 109% (inactive).

Cc1csc(NC(c2ccccc2)c2c(C)nc3ccccn23)n1 (stereo not drawn) was tested. Which growth did it give?
Its growth is 104% (inactive).

How did the growth turn out when COc1cc(-c2nc(N=Nc3c(O)[nH]c4ccc(Br)cc34)[nH]c(=O)c2C#N)cc(OC)c1OC was run?
Its growth is 99.4% (inactive).

For O=C1/C(=C/c2ccc(Cl)cc2)CN(C(=O)CCN2CCC(=NO)CC2)C/C1=C\c1ccc(Cl)cc1, which growth is on record?
The growth was -75% (active).

Which growth does the source give for Cc1ccc(-c2cc3nc(C(Cl)Cl)nc(-c4ccccc4C)n3n2)cc1 here?
Its growth is 86.6% (inactive).

How did the growth turn out when Nc1cccc(-c2nc3sccn3c2-c2ccnc(NCCNS(=O)(=O)c3ccc(C(F)(F)F)cc3)n2)c1 was run?
The growth was 42.4% (inactive).

For FC(F)(F)c1cccc(-c2cn3c(ccc4ccccc43)n2)c1, which growth is on record?
The growth was 97.5% (inactive).

With CCCCCCN1CSC(=S)N(CCCCCC)C1 as the compound, how does the growth read?
Its growth is 115% (inactive).

How did the growth turn out when Oc1ccc2cc(Br)ccc2c1-c1c(O)ccc2cc(Br)ccc12 was run?
Its growth is 57.1% (inactive).

With C=C(C)[C@@H]1C[C@H](O)Cc2cc(F)ccc2N1 as the compound, how does the growth read?
The growth was 102% (inactive).

For NC1=NC(SCc2ccccc2CCl)c2ncn(Cc3ccccc3CCl)c2N1 (stereo not drawn), which growth is on record?
Its growth is 80.8% (inactive).

With COc1ccc(C(=O)c2cc(OC)c(OC)c(OC)c2OC)cc1O as the compound, how does the growth read?
The growth was 55.4% (inactive).

With CNc1ccc(Br)c2c1C(=O)c1ccccc1C2=O as the compound, how does the growth read?
Its growth is 110% (inactive).

Which growth does the source give for Cc1cc(N/N=C/c2nc(-c3ccccc3)oc2C)c2cc(Br)ccc2n1 here?
Its growth is 94.3% (inactive).

How did the growth turn out when CC(C)(C)n1cc(-c2ccnc(NCCCNS(=O)(=O)c3ccccc3)c2)c(-c2cccc(O)c2)n1 was run?
Its growth is 59.1% (inactive).

With O=C1Nc2ccc(Cl)cc2C12Nc1cc(Cl)ccc1S2 (stereo not drawn) as the compound, how does the growth read?
The growth was 100% (inactive).

For O=C1/C(=C/c2ccccc2)CN(C(=O)CCN2CCC(=NO)CC2)C/C1=C\c1ccccc1, which growth is on record?
The growth was 34% (inactive).

For O=[N+]([O-])c1cccc(-c2nc3sccn3c2-c2ccnc(NCCCNS(=O)(=O)c3ccc(Cl)cc3)n2)c1, which growth is on record?
The growth was 78.5% (inactive).

How did the growth turn out when Cc1ccc(S(=O)(=O)Nc2c(Br)cc(Br)cc2C(N)=O)cc1 was run?
The growth was 88.4% (inactive).

With CN(C[C@H]1Cc2c(cccc2N2CCN(Cc3ccccn3)CC2)CN1)[C@H]1CCCc2cccnc21 as the compound, how does the growth read?
Its growth is 65.3% (inactive).

With CC(C)(C)OC(=O)NC(CSCc1ccccc1)C(=O)ON1C(=O)CCC1=O (stereo not drawn) as the compound, how does the growth read?
Its growth is 131% (inactive).

How did the growth turn out when COc1ccc(-c2ccc(-c3ccc(C(=N)N)s3)s2)cc1Cl was run?
Its growth is 96.8% (inactive).

For O=[N+]([O-])c1ccc(C(c2ccccc2)c2ccccc2)cc1, which growth is on record?
Its growth is 78% (inactive).

CCN(CC)c1ccc2[nH]c3c(C(N)=O)cc(=O)c(=O)c=3oc2c1 was tested. Which growth did it give?
Its growth is -9.42% (active).

Which growth does the source give for CCNc1nc(S(=O)(=O)CC)nc2ccccc12 here?
The growth was 104% (inactive).

How did the growth turn out when CCC(=O)Oc1ccc(/C(=C(/C)Cc2cccc(OC)c2)c2ccc(OCCN(C)C)cc2)cc1 was run?
Its growth is 94.5% (inactive).

Which growth does the source give for Nc1nc(-c2ccccc2)c(CCCOc2ccc(NC(=O)CBr)cc2)c(=O)[nH]1 here?
The growth was 135% (inactive).

Which growth does the source give for CN(C)CCOC(=O)Nc1ccccc1Cl here?
Its growth is 104% (inactive).

For c1ccc(-c2nnc(-c3ccccn3)s2)nc1, which growth is on record?
Its growth is 117% (inactive).

For COc1ccc(-c2nc(N3CCCC3=O)sc2Br)cc1OC, which growth is on record?
The growth was 96.6% (inactive).

For C=C1CCC2C3(C)COC(c4c(OC)cccc4OC)OC3CCC2(C)C1C/C=C1/C(=O)OCC1O (stereo not drawn), which growth is on record?
Its growth is 70.3% (inactive).

How did the growth turn out when c1cc2[nH]ncc2cc1-c1nc2ccc3[nH]ncc3c2c2c1CCC2 was run?
The growth was 58% (inactive).

How did the growth turn out when COc1ccc2c(c1)[nH]c(=O)c1c3cc(OC)ccc3cn21 was run?
Its growth is 33.6% (inactive).

For NC(N)=Nc1nc2ccccc2o1, which growth is on record?
The growth was 106% (inactive).

With Nc1ccc(C(=O)CSc2nc3ccccc3[nH]2)cc1 as the compound, how does the growth read?
The growth was 108% (inactive).

For CC(C)(C)n1cc(-c2ccnc(NCCCNS(=O)(=O)c3ccc(F)cc3)c2)c(-c2cccc(O)c2)n1, which growth is on record?
Its growth is 60.5% (inactive).

With COc1ccccc1CNCCCN1C(=O)c2ccc3c4c(ccc(c24)C1=O)C(=O)N(CCCNCCCCNCCCN)C3=O as the compound, how does the growth read?
The growth was -4.96% (active).

O=C(CCl)N(C1CCCCC1)C1CCCCC1 was tested. Which growth did it give?
Its growth is 98.8% (inactive).

test system: HOP-62 NSCLC; experiment: as above; settings: 10 µM unless noted

How did the growth turn out when CCN(CC)c1ccc(/C=C2\Oc3ccc(O)c(I)c3C2=O)cc1 was run?
Its growth is 77.8% (inactive).

With CC1(c2ccc(Cl)cc2)OC(=O)CC(=O)O1 as the compound, how does the growth read?
The growth was 102% (inactive).

How did the growth turn out when Cc1csc(NC(c2ccccc2)c2c(C)nc3ccccn23)n1 (stereo not drawn) was run?
The growth was 95.4% (inactive).

Which growth does the source give for COc1cc(-c2nc(N=Nc3c(O)[nH]c4ccc(Br)cc34)[nH]c(=O)c2C#N)cc(OC)c1OC here?
The growth was 105% (inactive).

How did the growth turn out when O=C1/C(=C/c2ccc(Cl)cc2)CN(C(=O)CCN2CCC(=NO)CC2)C/C1=C\c1ccc(Cl)cc1 was run?
Its growth is -80.1% (active).

With Cc1ccc(-c2cc3nc(C(Cl)Cl)nc(-c4ccccc4C)n3n2)cc1 as the compound, how does the growth read?
The growth was 68.3% (inactive).

How did the growth turn out when Nc1cccc(-c2nc3sccn3c2-c2ccnc(NCCNS(=O)(=O)c3ccc(C(F)(F)F)cc3)n2)c1 was run?
The growth was 49.6% (inactive).

FC(F)(F)c1cccc(-c2cn3c(ccc4ccccc43)n2)c1 was tested. Which growth did it give?
Its growth is 76.7% (inactive).

With CCCCCCN1CSC(=S)N(CCCCCC)C1 as the compound, how does the growth read?
The growth was 104% (inactive).

Oc1ccc2cc(Br)ccc2c1-c1c(O)ccc2cc(Br)ccc12 was tested. Which growth did it give?
Its growth is 72.2% (inactive).

With C=C(C)[C@@H]1C[C@H](O)Cc2cc(F)ccc2N1 as the compound, how does the growth read?
Its growth is 87.4% (inactive).

With NC1=NC(SCc2ccccc2CCl)c2ncn(Cc3ccccc3CCl)c2N1 (stereo not drawn) as the compound, how does the growth read?
Its growth is 74.5% (inactive).

How did the growth turn out when COc1ccc(C(=O)c2cc(OC)c(OC)c(OC)c2OC)cc1O was run?
Its growth is 42% (inactive).

CNc1ccc(Br)c2c1C(=O)c1ccccc1C2=O was tested. Which growth did it give?
The growth was 107% (inactive).

How did the growth turn out when Cc1cc(N/N=C/c2nc(-c3ccccc3)oc2C)c2cc(Br)ccc2n1 was run?
The growth was 87.5% (inactive).

CC(C)(C)n1cc(-c2ccnc(NCCCNS(=O)(=O)c3ccccc3)c2)c(-c2cccc(O)c2)n1 was tested. Which growth did it give?
Its growth is 66.1% (inactive).

With O=C1Nc2ccc(Cl)cc2C12Nc1cc(Cl)ccc1S2 (stereo not drawn) as the compound, how does the growth read?
Its growth is 103% (inactive).

For O=C1/C(=C/c2ccccc2)CN(C(=O)CCN2CCC(=NO)CC2)C/C1=C\c1ccccc1, which growth is on record?
Its growth is 49.9% (inactive).

Which growth does the source give for O=[N+]([O-])c1cccc(-c2nc3sccn3c2-c2ccnc(NCCCNS(=O)(=O)c3ccc(Cl)cc3)n2)c1 here?
The growth was 84% (inactive).

For Cc1ccc(S(=O)(=O)Nc2c(Br)cc(Br)cc2C(N)=O)cc1, which growth is on record?
The growth was 109% (inactive).

With CN(C[C@H]1Cc2c(cccc2N2CCN(Cc3ccccn3)CC2)CN1)[C@H]1CCCc2cccnc21 as the compound, how does the growth read?
The growth was 39.1% (inactive).

With CC(C)(C)OC(=O)NC(CSCc1ccccc1)C(=O)ON1C(=O)CCC1=O (stereo not drawn) as the compound, how does the growth read?
The growth was 105% (inactive).

For COc1ccc(-c2ccc(-c3ccc(C(=N)N)s3)s2)cc1Cl, which growth is on record?
The growth was 70.9% (inactive).

With O=[N+]([O-])c1ccc(C(c2ccccc2)c2ccccc2)cc1 as the compound, how does the growth read?
Its growth is 102% (inactive).

Which growth does the source give for CCN(CC)c1ccc2[nH]c3c(C(N)=O)cc(=O)c(=O)c=3oc2c1 here?
The growth was -11.8% (active).

For CCNc1nc(S(=O)(=O)CC)nc2ccccc12, which growth is on record?
The growth was 96.1% (inactive).

For CCC(=O)Oc1ccc(/C(=C(/C)Cc2cccc(OC)c2)c2ccc(OCCN(C)C)cc2)cc1, which growth is on record?
The growth was 108% (inactive).

With Nc1nc(-c2ccccc2)c(CCCOc2ccc(NC(=O)CBr)cc2)c(=O)[nH]1 as the compound, how does the growth read?
Its growth is 134% (inactive).

For CN(C)CCOC(=O)Nc1ccccc1Cl, which growth is on record?
Its growth is 101% (inactive).

c1ccc(-c2nnc(-c3ccccn3)s2)nc1 was tested. Which growth did it give?
The growth was 80.4% (inactive).

With COc1ccc(-c2nc(N3CCCC3=O)sc2Br)cc1OC as the compound, how does the growth read?
The growth was 103% (inactive).

With C=C1CCC2C3(C)COC(c4c(OC)cccc4OC)OC3CCC2(C)C1C/C=C1/C(=O)OCC1O (stereo not drawn) as the compound, how does the growth read?
The growth was 104% (inactive).

With c1cc2[nH]ncc2cc1-c1nc2ccc3[nH]ncc3c2c2c1CCC2 as the compound, how does the growth read?
Its growth is 47.6% (inactive).

COc1ccc2c(c1)[nH]c(=O)c1c3cc(OC)ccc3cn21 was tested. Which growth did it give?
The growth was 20% (inactive).

NC(N)=Nc1nc2ccccc2o1 was tested. Which growth did it give?
The growth was 88.4% (inactive).

With Nc1ccc(C(=O)CSc2nc3ccccc3[nH]2)cc1 as the compound, how does the growth read?
The growth was 111% (inactive).

CC(C)(C)n1cc(-c2ccnc(NCCCNS(=O)(=O)c3ccc(F)cc3)c2)c(-c2cccc(O)c2)n1 was tested. Which growth did it give?
Its growth is 74% (inactive).

Which growth does the source give for COc1ccccc1CNCCCN1C(=O)c2ccc3c4c(ccc(c24)C1=O)C(=O)N(CCCNCCCCNCCCN)C3=O here?
Its growth is -55.2% (active).

O=C(CCl)N(C1CCCCC1)C1CCCCC1 was tested. Which growth did it give?
The growth was 119% (inactive).
